Sensor-assay potency score (higher = more potent) data for 40 sequences are collected here from the OligoGym collection.
Note: reference of the scale not given here.

For one assay, the target named is RNF219. Description: pooled miR-30 sensor sort-seq; sequence = guide strand. Particulars: shRNA.
For TTCACTTGAATTTTTTAGCTGT, the sensor-assay potency score (higher = more potent) came out at 0.783.

In turn, TAGCTTATCCACATCATCTTTC displayed a sensor-assay potency score (higher = more potent) of -0.402. Sequence TTAGCTTATCCACATCATCTTT displayed a sensor-assay potency score (higher = more potent) of -0.899. TACTTGTATCTGTCACATCTAA showed a sensor-assay potency score (higher = more potent) of -0.451. Still for that read-out and setting: the value for ATACTTATCACTTCGTTCCAGG was -0.456; that for TCTGTCTGAAACAAGCAGCTTG was -0.169.

In another assay the target is RNF41. The description is as above. Particulars: shRNA.
Sequence TCTGATTTCCATCTCTTCCTGA returned a sensor-assay potency score (higher = more potent) of 0.105. The sequence TTTGACAACATGTTCCGCATGA yielded a sensor-assay potency score (higher = more potent) of 0.502. As to ATCTTCGTCAACATCCCCCTGG, the sensor-assay potency score (higher = more potent) was -0.316. In turn, TAGTTCTCATAGTAGCGTCGGT registered a sensor-assay potency score (higher = more potent) of -0.784. For the sequence AACATGTTCCGCATGATCCGAG, the sensor-assay potency score (higher = more potent) was -0.3. In turn, AAGATCTTCGTCAACATCCCCC had a sensor-assay potency score (higher = more potent) of -0.164. TAGCGTCGGTTCATCTGTCTAG returned a sensor-assay potency score (higher = more potent) of 0.0647.

TAATTTATAGACATTTTAGGGG: the sensor-assay potency score (higher = more potent) is 0.0646. TCATCTGTCTAGTCTCTAGTGT displayed a sensor-assay potency score (higher = more potent) of -0.527.

In turn, TTCAGCTGACGTCTTCTCCAGC had a sensor-assay potency score (higher = more potent) of -0.881.

ATCTGTCTAGTCTCTAGTGTGG displayed a sensor-assay potency score (higher = more potent) of -0.878.

The target of the next assay is RNMTL1. Described as above. Particulars: shRNA.
Turning to TGATGCTTCAGGAACTTTCTGG, the sensor-assay potency score (higher = more potent) was -0.0145.

For TTGTCAGCCACATAGACCCGAG, the sensor-assay potency score (higher = more potent) was -0.82.

Consider TTTCCTGTAACTGTATGACGGC, for which the sensor-assay potency score (higher = more potent) was -0.465. TTATTAGACATCTCAGCCTGGG returned a sensor-assay potency score (higher = more potent) of -0.331. In turn, TACTATTGTCATTACACTGCTC yielded a sensor-assay potency score (higher = more potent) of 0.0183. Still for that read-out and setting: the value for TTTATTAGACATCTCAGCCTGG was 0.616. Still for that read-out and setting: the value for TAGCTTTATTAGACATCTCAGC was -0.834. For TTGTGAAACTTCATCACTCGTT, the sensor-assay potency score (higher = more potent) came out at 0.595. TTATTGATAATGGGCATCCGGA came in with a sensor-assay potency score (higher = more potent) of -0.992. Consider TTTACTATTGTCATTACACTGC, for which the sensor-assay potency score (higher = more potent) was -0.096. Same read-out and setting: the figure for TTCTGTTCCACCACCTCTCCGG is -0.00954.

TTGGTGAGTAACACTTTGCTGC had a sensor-assay potency score (higher = more potent) of -0.11.

The next assay addresses RNPC3. The assay is described as above. Particulars: shRNA.
TCGAGCAAACTGAACCACCATG gave a sensor-assay potency score (higher = more potent) of -1.27. Sequence TTTTTCTTTATCATCTTCGACA gave a sensor-assay potency score (higher = more potent) of -0.554. TTCTTTATCATCTTCGACAGGG came in with a sensor-assay potency score (higher = more potent) of 0.314. Consider TTTCTTGAACATGTTTAGCTAA, for which the sensor-assay potency score (higher = more potent) was -0.355.

The sequence TATATCAAACATGATCCGCTGT yielded a sensor-assay potency score (higher = more potent) of 0.81. The same measure, in the same setting: the value for TTCTCTAGAAATTCTGCCCTTT was -0.078; that for TTCCTCACAATTTTGTTCCTTT was 1.11. TTGGTCTAGCAGATCGAGCAAA gave a sensor-assay potency score (higher = more potent) of -1.03. The sequence TTTGCTAGGATTGTGCTGGAAG yielded a sensor-assay potency score (higher = more potent) of -0.549.

TATTGTTTTAGGTCTTTTGGGC displayed a sensor-assay potency score (higher = more potent) of -0.105. For the sequence TTCTTGAACATGTTTAGCTAAA, the sensor-assay potency score (higher = more potent) is -1.09.
